The values below come from PubChem BioAssay (NCI).

This is part of a sample that, as a whole, favours compounds with a hit. Of some 83,000 tested, about 20% had one in any assay.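 Assay: single dose, 48 h. Readout: percent growth (0 = no net growth; negative = cell death). Active: <10.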 Activity calls are given as the source filed them.

In the first test the test system is MCF7 breast. In words: NCI-60 one-dose screen, 48 h (100 = growth as untreated, 0 = no growth, -100 = all killed). The conditions noted are these: 10 µM unless noted.
In the case of `O=C(NCCCNc1nccc(-n2ccc3cccnc32)n1)c1c(F)cccc1F`, the growth is 88.4% (inactive).
Still for that read-out and setting: the same measure for `COc1ccc(C(=O)c2cc(OC)c3c(c2)OCO3)cc1O`: 17.1% (inactive); for `Cc1cc(C(C)(C)C)ccc1S`: 86.4% (inactive); for `Cn1cnc2c(N3CCN(C(=O)OCc4ccc5c(Cl)cc(Cl)c(O)c5n4)CC3)nc(Cl)nc21`: 73% (inactive).
The same measure, in the same setting: the figure for `Fc1ccccc1-c1nc(-c2nc3cc(Cl)c(Cl)cc3[nH]2)c2ccccn12` is 40.5% (inactive).
Same read-out and setting: the same measure for `C1=Cc2ccccc2N(c2nnc(-c3ccccc3)o2)c2ccccc21`: 87.6% (inactive).
For the compound `COc1cc(C2CC(c3ccc4c(c3)OCO4)=NN2C=O)cc(OC)c1OC` (configuration not stated), the growth is 16.8% (inactive).
Turning to `COc1ccc(/C=C2/C(=O)NC(SCC(=O)N3CCN(c4cc5c(cc4F)c(=O)c(C(=O)O)cn5C4CC4)CC3)=NC2N)cc1OC` (configuration not stated), the growth is 98% (inactive).
Still for that read-out and setting: the figure for `COc1cc(C2CC(c3ccc4c(c3)OCO4)=NN2C(C)=O)cc(OC)c1OC` (configuration not stated) is 17.4% (inactive).
The same measure, in the same setting: the figure for `COc1cc(NCCCCCN)c2ncccc2c1` is 83.2% (inactive).
The same measure, in the same setting: the same measure for `C=C1CCC2C(C)(CO)C(O)CCC2(C)C1C/C=C1/C(=O)OCC1Oc1ccccc1C` (configuration not stated): 29.5% (inactive); for `CCCCCCCCCCCCCCCCNC(=O)OC(C)C`: 1.73% (active); for `O=C(/C=C/c1cc(-c2ccc3c(c2)OCO3)n[nH]1)c1ccc2c(c1)OCO2`: 84.8% (inactive).
For `COc1ccccc1CNCCCN1C(=O)c2ccc3c4c(ccc(c24)C1=O)C(=O)N(CCCNCCCCNCCCN)C3=O`, the growth is -38.4% (active).
On the same count and under the same terms, the same measure for `NC(=N\N=C/c1ccc(O)cc1)/C(N)=N\N=C/c1ccc(O)cc1`: 66.4% (inactive); for `COc1ccc(-c2c(N)n[nH]c2-c2cc(OC)c3c(c2)OCCO3)cc1`: 57.6% (inactive); for `C=C1CCC2C(C)(CO)C(O)CCC2(C)C1C/C=C1/C(=O)OCC1O/C=C/c1ccccc1` (configuration not stated): 32.6% (inactive).
On the same count and under the same terms, the figure for `CC(C)(C)n1cc(-c2ccnc(NCCNS(=O)(=O)c3ccc(F)cc3)c2)c(-c2cccc(O)c2)n1` is 28.5% (inactive); for `COc1ccc2c(c1)OC1=C(C(=O)OC1)C2c1cc(OC)c2c(c1)OCO2` (configuration not stated) it is 15% (inactive).
For `CC(C)OC(=O)N1CCOCC1`, the growth was 100% (inactive).
The same measure, in the same setting: the figure for `CC12CCC3C4(C)COC(c5ccccc5Cl)OC4CCC3(C)C1CC(C1=CCOC1=O)O2` (configuration not stated) is 46.6% (inactive); for `CCCOC(=O)n1cccc1` it is 95% (inactive).
Take `O=S(=O)(NCCCNc1nccc(-n2ccc3cccnc32)n1)c1cccc(C(F)(F)F)c1`: the growth was 103% (inactive).
Still for that read-out and setting: the figure for `Cc1ccc(S(=O)(=O)NCCNc2cc(-c3cn(C(C)(C)C)nc3-c3cccc(O)c3)ccn2)cc1` is 41.6% (inactive).
The same measure, in the same setting: the same measure for `Cc1ccc(S(=O)(=O)NCCCNc2cc(-c3cn(C(C)(C)C)nc3-c3cccc(O)c3)ccn2)cc1`: 45.7% (inactive); for `C=C1CCC2C(C)(CO)C(O)CCC2(C)C1CC(NCc1ccccc1)C1=CCOC1=O` (configuration not stated): 89.8% (inactive).
On the same count and under the same terms, the figure for `COc1ccc2c(c1)NC1=C(C(=O)OC1)C2c1cc(OC)c2c(c1)OCO2` (configuration not stated) is 17.9% (inactive).
Consider `COc1cc(Nc2ncccc2C(=O)NCc2cn(Cc3cccc(Oc4ccccc4)c3)nn2)cc(OC)c1`, for which the growth was 18.3% (inactive).
Same read-out and setting: the figure for `C=C1CCC2C3(C)COC(C)(C)OC3CCC2(C)C1C/C=C1/C(=O)OCC1Oc1ccccc1OC` (configuration not stated) is 30.2% (inactive); for `O=C(/C=C/c1ccccc1)c1cccc(O)c1` it is 14.9% (inactive); for `CC(C)(C)n1cc(-c2ccnc(NCCCNS(=O)(=O)c3ccc(F)cc3)c2)c(-c2cccc(O)c2)n1` it is 16.7% (inactive).
The same measure, in the same setting: the same measure for `COc1cc(C2C3=C(COC3=O)Nc3cc4c(cc32)OCO4)cc2c1OCO2` (configuration not stated): 13.9% (inactive); for `O=C(NCCNc1nccc(-n2ccc3cccnc32)n1)c1ccc(C(F)(F)F)cc1`: 95.6% (inactive); for `COc1cc(C2C3=C(COC3=O)Nc3cc4c(cc32)CCC4)cc2c1OCO2` (configuration not stated): 19.1% (inactive).
The same measure, in the same setting: the figure for `COc1ccc(-c2ccc(C)n2-c2ccc(-c3nc4cc(Cl)ccc4s3)cc2)cc1` is 48.3% (inactive); for `O=C(NCc1cn(Cc2cccc(Oc3ccccc3)c2)nn1)c1cccnc1Nc1ccc(F)cc1` it is 24% (inactive); for `CC12CCCC(CC(=O)c3[nH]c4ccccc4c31)C2` (configuration not stated) it is 21.1% (inactive).

Another test relates to HCT-116 colon. Described as above. The conditions noted are these: 10 µM unless noted.
For the compound `O=C(NCCCNc1nccc(-n2ccc3cccnc32)n1)c1c(F)cccc1F`, the growth is 101% (inactive).
Consider `COc1ccc(C(=O)c2cc(OC)c3c(c2)OCO3)cc1O`, for which the growth is 7.71% (active).
As for `Cc1cc(C(C)(C)C)ccc1S`, the growth is 103% (inactive).
Turning to `Cn1cnc2c(N3CCN(C(=O)OCc4ccc5c(Cl)cc(Cl)c(O)c5n4)CC3)nc(Cl)nc21`, the growth was 53.1% (inactive).
The same measure, in the same setting: the figure for `Fc1ccccc1-c1nc(-c2nc3cc(Cl)c(Cl)cc3[nH]2)c2ccccn12` is 37.7% (inactive); for `C1=Cc2ccccc2N(c2nnc(-c3ccccc3)o2)c2ccccc21` it is 66.6% (inactive); for `COc1cc(C2CC(c3ccc4c(c3)OCO4)=NN2C=O)cc(OC)c1OC` (configuration not stated) it is 20.6% (inactive).
With `COc1ccc(/C=C2/C(=O)NC(SCC(=O)N3CCN(c4cc5c(cc4F)c(=O)c(C(=O)O)cn5C4CC4)CC3)=NC2N)cc1OC` (configuration not stated), the growth was 105% (inactive).
Still for that read-out and setting: the figure for `COc1cc(C2CC(c3ccc4c(c3)OCO4)=NN2C(C)=O)cc(OC)c1OC` (configuration not stated) is 30.9% (inactive); for `COc1cc(NCCCCCN)c2ncccc2c1` it is 89.1% (inactive); for `C=C1CCC2C(C)(CO)C(O)CCC2(C)C1C/C=C1/C(=O)OCC1Oc1ccccc1C` (configuration not stated) it is 71.4% (inactive).
On the same count and under the same terms, the figure for `CCCCCCCCCCCCCCCCNC(=O)OC(C)C` is 20.8% (inactive); for `O=C(/C=C/c1cc(-c2ccc3c(c2)OCO3)n[nH]1)c1ccc2c(c1)OCO2` it is 92.7% (inactive).
Same read-out and setting: the figure for `c1cc(C2=N[C@@H]3c4ccccc4C[C@@H]3O2)nc(C2=N[C@@H]3c4ccccc4C[C@@H]3O2)c1` is 103% (inactive); for `COc1ccccc1CNCCCN1C(=O)c2ccc3c4c(ccc(c24)C1=O)C(=O)N(CCCNCCCCNCCCN)C3=O` it is -2.94% (active); for `COc1ccc(-c2c(N)n[nH]c2-c2cc(OC)c3c(c2)OCCO3)cc1` it is 57.2% (inactive).
As for `C=C1CCC2C(C)(CO)C(O)CCC2(C)C1C/C=C1/C(=O)OCC1O/C=C/c1ccccc1` (configuration not stated), the growth was 58.5% (inactive).
Same read-out and setting: the figure for `COc1ccc2c(c1)OC1=C(C(=O)OC1)C2c1cc(OC)c2c(c1)OCO2` (configuration not stated) is 10% (inactive); for `CC(C)OC(=O)N1CCOCC1` it is 102% (inactive); for `CC12CCC3C4(C)COC(c5ccccc5Cl)OC4CCC3(C)C1CC(C1=CCOC1=O)O2` (configuration not stated) it is 40.5% (inactive).
Still for that read-out and setting: the same measure for `Cc1ccc(S(=O)(=O)NCCNc2cc(-c3cn(C(C)(C)C)nc3-c3cccc(O)c3)ccn2)cc1`: 62.1% (inactive); for `Cc1ccc(S(=O)(=O)NCCCNc2cc(-c3cn(C(C)(C)C)nc3-c3cccc(O)c3)ccn2)cc1`: 52.5% (inactive); for `C=C1CCC2C(C)(CO)C(O)CCC2(C)C1CC(NCc1ccccc1)C1=CCOC1=O` (configuration not stated): 99.8% (inactive).
Still for that read-out and setting: the figure for `COc1ccc2c(c1)NC1=C(C(=O)OC1)C2c1cc(OC)c2c(c1)OCO2` (configuration not stated) is 6.69% (active); for `COc1cc(Nc2ncccc2C(=O)NCc2cn(Cc3cccc(Oc4ccccc4)c3)nn2)cc(OC)c1` it is 19.5% (inactive); for `CC12CCC3C4(C)COC(c5ccco5)OC4CCC3(C)C1CC(C1=CCOC1=O)O2` (configuration not stated) it is 104% (inactive).
With `C=C1CCC2C3(C)COC(C)(C)OC3CCC2(C)C1C/C=C1/C(=O)OCC1Oc1ccccc1OC` (configuration not stated), the growth was 73.3% (inactive).
With `O=C(/C=C/c1ccccc1)c1cccc(O)c1`, the growth was -71.6% (active).
Regarding `CC(C)(C)n1cc(-c2ccnc(NCCCNS(=O)(=O)c3ccc(F)cc3)c2)c(-c2cccc(O)c2)n1`, the growth was 32% (inactive).
Regarding `COc1cc(C2C3=C(COC3=O)Nc3cc4c(cc32)OCO4)cc2c1OCO2` (configuration not stated), the growth is 6.83% (active).
On the same count and under the same terms, the figure for `O=C(NCCNc1nccc(-n2ccc3cccnc32)n1)c1ccc(C(F)(F)F)cc1` is 100% (inactive).
On the same count and under the same terms, the figure for `COc1cc(C2C3=C(COC3=O)Nc3cc4c(cc32)CCC4)cc2c1OCO2` (configuration not stated) is 5.73% (active).
On the same count and under the same terms, the figure for `COc1ccc(-c2ccc(C)n2-c2ccc(-c3nc4cc(Cl)ccc4s3)cc2)cc1` is 97.4% (inactive); for `O=C(NCc1cn(Cc2cccc(Oc3ccccc3)c2)nn1)c1cccnc1Nc1ccc(F)cc1` it is 32.8% (inactive); for `CC12CCCC(CC(=O)c3[nH]c4ccccc4c31)C2` (configuration not stated) it is 22.7% (inactive).
